In the library only some 9% were active in any assay of this set; here they are far more common.
PLK1 PBD block: PLK1 (human) polo-box domain binding inhibition; P53350; 360,000 tested, 2.8% active; Potency, µM, hits mostly inhibitors; Plk1 PBD binding of FITC phosphopeptide, fluorescence polarization; note: series mostly up to about 57 µM; nearly all actives have a fitted effect of over 65% in size
Target sequence (P53350 whole entry, looked up, the tested form may be a part): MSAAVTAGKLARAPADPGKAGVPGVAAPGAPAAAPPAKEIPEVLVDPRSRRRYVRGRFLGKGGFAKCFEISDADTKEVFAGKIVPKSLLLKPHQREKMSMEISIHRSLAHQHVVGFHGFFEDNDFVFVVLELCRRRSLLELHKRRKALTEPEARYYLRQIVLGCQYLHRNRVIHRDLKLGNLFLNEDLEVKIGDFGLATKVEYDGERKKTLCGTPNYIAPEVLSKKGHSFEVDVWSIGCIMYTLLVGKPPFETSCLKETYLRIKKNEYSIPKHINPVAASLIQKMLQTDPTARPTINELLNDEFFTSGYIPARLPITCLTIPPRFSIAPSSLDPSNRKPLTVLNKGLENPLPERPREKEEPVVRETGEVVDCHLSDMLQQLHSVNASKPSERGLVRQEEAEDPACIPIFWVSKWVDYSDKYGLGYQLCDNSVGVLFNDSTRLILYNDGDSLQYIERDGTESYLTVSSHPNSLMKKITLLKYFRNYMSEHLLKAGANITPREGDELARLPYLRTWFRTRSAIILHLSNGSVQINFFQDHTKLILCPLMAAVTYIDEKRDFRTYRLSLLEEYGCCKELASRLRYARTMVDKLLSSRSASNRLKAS
JMJD2A Tudor: JMJD2A Tudor domain (human) inhibition; O75164; AlphaScreen JMJD2A-Tudor / H3K4me3 peptide binding; Potency, µM (doses to about 114 µM), most hits filed as inhibitors; 390,000 tested, 4.4% active; note: nearly all actives have a fitted effect of over 50% in size
G9a inh: inhibitors of human histone lysine methyltransferase G9a | 350,000 tested, 8.8% active | Potency, µM (top dose mostly 102 µM), usual class: inhibitors | G9a H3K9 monomethylation, AlphaScreen, 2 h | Q96KQ7; note: nearly all actives have a fitted effect of over 75% in size
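Quantitative HTS format: methyltransferase activity on a biotin-tagged H3K9 peptide is measured by AlphaScreen, using a rabbit anti-monomethyl-H3K9 antibody with streptavidin donor and anti-IgG acceptor beads. Final levels are 20 nM enzyme, 500 nM peptide, 20 uM SAM; 2 h RT.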
12-LOX inh: ALOX12 (human) lipoxygenase inhibition; P18054; purified 12hLO, xylenol orange hydroperoxide absorbance; Potency, µM (titrated, usually from 108 µM), actives largely listed as inhibitors; 580,000 tested, 1.1% active; AID 1671190
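Purified human 12hLO at 150 nM in 25 mM Hepes, 0.01% Triton X-100, pH 7.0, preincubated 15 min at room temperature with compound. Reaction started with 40 uM arachidonic acid, 30 min at room temperature. Hydroperoxide measured by Fe-xylenol orange, 573/405 nm absorbance ratio.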
HP1b chromo inh: inhibitors of HP1-beta chromodomain binding to methylated histone tails; 390,000 tested, 0.56% active; AlphaScreen HP1-beta / biotin-H3K9me3 peptide binding; Potency, µM (highest dose often 114 µM), hits mostly inhibitors; AID 540317; note: nearly all actives have a fitted effect of over 70% in size
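HP1-beta protein (50 nM final) preincubated 30 min at room temperature with biotinylated H3(1-18)K9me3 peptide (50 nM) in PBS pH 7.4, 0.01% Tween-20, then compound added for 30 min. AlphaScreen streptavidin donor/nickel chelate acceptor beads (10 ug/mL final), 30 min dark, luminescence read.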
BAZ2B block: blocks human BAZ2B; AlphaScreen BAZ2B-H3K14Ac peptide displacement; Potency, µM (doses to about 114 µM), most hits filed as inhibitors; 360,000 tested, 4.4% active; AID 504333; note: nearly all actives have a fitted effect of over 60% in size
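AlphaScreen displacement of biotin-H3(5-23)K14Ac peptide (50 nM final) from BAZ2B (50 nM final) in PBS pH 7.4, 0.01% Tween-20; complex preformed 30 min RT, then compounds (top 110 uM) 30 min RT, beads 20 min dark.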
Numbers stand for hits; 0 = inactive; ? = inconclusive; - = no result given; ! = not confirmed by another sample; [ ] = dose if it differs, or a comment. Calls come from the whole dose curve; as a rule, active = well fitted curve in the direction sought with a large enough effect; inconclusive = small, poorly fitted or top-dose-only effect, or another doubt; inactive = no such curve, though single readings can be large; an effect the other way counts as inactive or inconclusive.

SMILES	PLK1 PBD block	JMJD2A Tudor	G9a inh	12-LOX inh	HP1b chromo inh	BAZ2B block
COc1cc(/C=C2/C(=O)N(c3ccc(Br)cc3)N=C2C)cc(OC)c1OC	1.3µM	35µM	50µM	-	0	40µM
Cc1cc(NC(=S)N(CCN2CCOCC2)Cc2ccccc2F)ccc1Cl	0	0	0	0	0	0
Cc1cc(C)cc(NC(=O)C(c2ccccc2)N2CCN(CC(=O)NC3CC3)CC2)c1 (stereo unspecified)	0	0	0[12.7 µM]	0	0	0
COC(=O)c1cn(C)c2ccc(S(=O)(=O)N3CCCC3)cc2c1=O	0	0	50µM	0	0	?
Cc1ccc(-c2nnn(CC(=O)N3CCC(C)CC3)n2)o1	0	0	35µM	0	0	0
CN(C)c1ccc2ncccc2c1	-	-	-	5µM	-	-
O=[N+]([O-])c1ccc(Sc2n[nH]c(-c3ccccc3)n2)nc1	0	56.2µM	?	0	0	0
O=C(O)c1ccc(-c2ccc(/C=C3\NC(=O)N(Cc4ccc(Cl)cc4)C3=O)o2)cc1Cl	15µM	32µM	20µM	?	32µM	22µM
COc1ccc(-c2cc(=O)n(-c3ccc(C)c(C)c3)[nH]2)cc1	-	-	-	0	-	-
Cc1ccccc1-c1onc(C)c1C(=O)NCc1cccc(F)c1F	-	-	-	0	-	-
C=CCn1c(SCCN2CCCCC2)nc2c1c(=O)[nH]c(=O)n2C	0	0	?	0	0	0
Fc1cccc(Cl)c1/C=N/Nc1c(Cl)cncc1Cl	0	0	0	0	0	0
Cc1ccc(-c2cc(C(=O)NC3CC3)c3ccccc3n2)o1	-	-	-	13µM	-	-
Cc1cc(NC(=O)CCNS(=O)(=O)c2ccc3c(c2)CCCC(=O)N3)ccc1Br	-	0	0	?	0	0
CCOc1cc(CNCc2ccccn2)cc(Cl)c1OCC	0	56µM	-	0	0	50µM
CCOC(=O)N1CCN(C(=O)c2cc3n(n2)C(C(F)(F)F)CC(c2ccc4c(c2)OCO4)N3)CC1 (stereo unspecified)	0	0	0	0	0	0
O=C1OCCC1Sc1nnc(-c2ccc3c(c2)OCO3)n1-c1ccccc1 (stereo unspecified)	0	0	?	0	0	-
CC(=O)NC1C(=O)N(CCN2CCOCC2)c2ccc(F)cc21 (stereo unspecified)	0	22.4µM	31.6µM	39.8µM	0	10µM
C=CCn1c(SCC(N)=O)nc2sc3c(c2c1=O)CCC3	0	0	-	0	0	0
COc1ccc(C(=O)n2cnc3ccccc32)cc1[N+](=O)[O-]	0	0	0	0	0	0
CC(=O)/C(=N/Nc1ccccc1[N+](=O)[O-])N1CCCc2ccccc21	0	11µM	5µM	?	7.9µM	5.6µM
O=C(O)/C(=C\C=C\c1ccco1)NC(=O)c1ccccc1	-	-	-	1.6µM	-	-
C/C(=N\NC(=O)COc1ccccc1-c1ccccc1)c1ccccn1	0	0	0	0	0	56µM
O=C(c1ccc([N+](=O)[O-])cc1)N1CCN(c2ncc(Br)cn2)CC1	26.7µM	0	0	0	0	0
COc1cccc(S(=O)(=O)Nc2ccc3sc(C)nc3c2)c1	0	79.4µM	22.4µM	?	0	0
SMILES	PLK1 PBD block	JMJD2A Tudor	G9a inh	12-LOX inh	HP1b chromo inh	BAZ2B block
S=C(Nc1ccc(Cl)cc1)Nc1ccc2cn[nH]c2c1	0	0	?	?	0	0
O=C(Cc1ccc(Cl)cc1)NN1C(=O)c2ccccc2C1=O	27µM	0	0	0	0	0
COc1cc(-c2nc3oc4ccccc4c(=O)c3c(=O)n2Cc2ccco2)cc(OC)c1OC	0	0	?	?	0	0
CCOC(=O)c1cc([N+](=O)[O-])c([N+](=O)[O-])cc1NC(C)=O	8.4µM	0	?	0	0	0
O=C(NCC1CCCO1)c1ccc(NS(=O)(=O)c2cccs2)cc1 (stereo unspecified)	0	?	35µM	0	0	0
O=C(COC(=O)c1cc(S(=O)(=O)N2CCOCC2)ccc1Cl)NCc1ccco1	0	0	0[0.501 µM]	0	0	0
O=C(O)CCN(CCC(=O)O)c1nnc(SCc2ccccc2)s1	0	0	0	0	0	?
Cc1cc(C(=O)Nc2nc(-c3ccccn3)cs2)ccc1[N+](=O)[O-]	?	0	40µM	0	0	28µM
CCOc1ccc(NC(=O)CSC2=C(C#N)C(c3ccccc3Cl)C(C(C)=O)=C(C)N2)cc1 (stereo unspecified)	-	-	-	32µM	-	-
CCOC(=O)c1cc2c(N)c(C(=O)c3ccc(Br)cc3)sc2[nH]c1=O	0	0	50.1µM	0	0	0
O=C(O)c1ccc(N/N=C/c2cccc(F)c2)cc1	0	0	?	0	0	0
CCOC(=O)c1ccccc1OC(=O)CS(=O)c1ccccc1[N+](=O)[O-] (stereo unspecified)	24µM	0	40µM	?	0	0
CSc1ccc([C@H]2CN3CCC[C@H]3c3ccccc32)cc1	-	-	?	0	-	-
O=C(O)[C@@H]1C[C@@H](C(=O)O)N1	-	-	24µM!	?	-	-
COc1ccc(C(=O)OC(C)C(=O)NC2CCCCC2C)cc1S(=O)(=O)N1CCOCC1 (stereo unspecified)	0	0	79µM	0	0	0
CCc1ccc(C(=O)COC(=O)C(Cc2ccccc2)NC(=O)C2CCC(C)CC2)cc1 (stereo unspecified)	0	0	0	0	0	0
O=C(OCCC12CC3CC(CC(C3)C1)C2)c1ccc(NCc2cc(O)ccc2O)cc1	0	25µM	-	5.6µM	?	-
CC1Sc2ccc(S(=O)(=O)N3CCC(C(=O)N(C)Cc4ccco4)CC3)cc2NC1=O (stereo unspecified)	0	0	0	0	0	0
CCOC(=O)/C(=C\c1cccnc1)C(=O)c1cc(C(C)=O)c(Nc2ccccc2)s1	?	?	10µM	-	0	56µM
CN(C(=O)CSc1nc2ccccc2n1CC(=O)N(C)C1CCCCC1)c1ccc(F)cc1	-	0	0	?	0	0
CCOC(=O)c1ccc(NC(=S)N2CCCC(C(=O)N3CCCC3)C2)cc1 (stereo unspecified)	0	0	0	0	0	0
Cc1nc2c3c4c(sc3n3c(SCC(=O)NCc5ccco5)nnc3n2n1)COC(C)(C)C4	0	0	0	0	0	0
O=C(O)C(c1c[nH]c2cc(Br)ccc12)N1CCCN(c2ccc(C(F)(F)F)cn2)CC1 (stereo unspecified)	-	-	-	25.1µM	-	-
NC(=O)c1cc(S(=O)(=O)N2CCOCC2)ccc1Sc1ccccc1N	15µM	0	0[0.501 µM]	?	0	0
COCC[N+]1(C)CCCCC1	0	?	4.5µM	?	0	0
SMILES	PLK1 PBD block	JMJD2A Tudor	G9a inh	12-LOX inh	HP1b chromo inh	BAZ2B block
Cc1cc(C)cc(NC(=O)C(=O)NCCc2c[nH]c3ccccc23)c1	0	?	?	0	0	0
Cc1cc(C(=O)N2CCc3c([nH]c4ccccc34)C2c2c(F)cccc2Cl)no1 (stereo unspecified)	0	?	0	0	0	0
Cc1ccc(NC(=O)CN2CCCC2)cc1Br	0	56µM	50µM	?	0	?
O=C(NNS(=O)(=O)c1ccc([N+](=O)[O-])cc1)c1ccccc1	0	?	-	0	0	-
CCCC1=NN(C(=O)Cc2ccc([N+](=O)[O-])cc2)C(O)(C(F)(F)F)C1 (stereo unspecified)	?	0	0	0	0	-
CCOc1cccc(SCc2noc(C(=O)NCCOC)c2C(=O)O)c1	0	0	?	0	0	0

Bioassay records from PubChem BioAssay.
